Measured values taken from PubChem BioAssay (NCI).
This is part of a sample that, as a whole, favours compounds with a hit. Of some 83,000 tested, about 20% had one in any assay.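 Treatment: one concentration, 48 hours, 96-well format. Scoring: percent growth, with anything below 10 considered active.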 A number with no mark means an inactive call. Activity calls are given as the source filed them.

Columns and labels:
Test in all cases: NCI-60 one-dose screen, 48 h (100 = growth as untreated, 0 = no growth, -100 = all killed)
Conditions in all cases: 10 µM unless noted
NCI-H23 lung = test system: NCI-H23 lung
NCI-H226 lung = test system: NCI-H226 lung
NCI-H322M lung = test system: NCI-H322M lung
HOP-62 NSCLC = test system: HOP-62 NSCLC
NCI-H460 lung = test system: NCI-H460 lung
HOP-92 NSCLC = test system: HOP-92 NSCLC
NCI-H522 lung = test system: NCI-H522 lung
A549/ATCC NSCLC = test system: A549/ATCC NSCLC
786-0 renal = test system: 786-0 renal
COLO 205 colon = test system: COLO 205 colon

Structure (SMILES) | growth (NCI-H23 lung) | growth (NCI-H226 lung) | growth (NCI-H322M lung) [%] | growth (HOP-62 NSCLC) | growth (NCI-H460 lung) | growth (HOP-92 NSCLC) | growth (NCI-H522 lung) | growth (A549/ATCC NSCLC) | growth (786-0 renal) | growth (COLO 205 colon)
O=C(O)c1ccccc1C(=O)c1ccc(I)cc1 | 102% | 101% | 104 | 88.7% | 105% | 78.3% | 75.5% | 98.4% | 99% | 103%
O=C(Cn1c2ccccc2c2ccncc21)N/N=C/c1cc(O)c(O)c(O)c1 | 103% | 105% | 108 | 104% | 101% | 111% | 84.5% | 101% | 105% | 110%
Cc1nccc2c3ccc(OCc4cn(-c5ccc(Br)cc5)nn4)cc3n(CCCc3ccccc3)c12 | 51.2% | 91% | 91.1 | 110% | 33.4% | 99.7% | 84.9% | 12.2% | -71.4% (active) | 40.7%
O=C1COc2ccccc2C(=O)N1CCCCNc1ccccc1 | 98.9% | 91.7% | 99.5 | 73.5% | 98.7% | 64.8% | 68.9% | 64.9% | 70.8% | 101%
C=C1C(=O)O[C@H]2[C@H]1CC/C(COC(=O)OC/C1=C/CC[C@@]3(C)O[C@H]3[C@H]3OC(=O)[C@@H](CN(C)C)[C@@H]3CC1)=C\CC[C@@]1(C)O[C@@H]21 | 47.6% | -49.6% (active) | 88 | 89.2% | 80.1% | -51.8% (active) | -48.5% (active) | 73.4% | -49.7% (active) | -43.2% (active)
Cc1cn(C2CC(F)C(CO)O2)c(=O)[nH]c1=O (stereo not given) | 90.3% | 95.9% | 85.9 | 88.4% | 51.8% | 69% | 86% | 84.7% | 87.3% | 116%
COc1cc(C(=O)NNC(=O)c2ccccc2C(=O)O)cc(OC)c1OC | 15.9% | 74.6% | 80.7 | 51.6% | 11.9% | 55.3% | 32.2% | 52.7% | 38.8% | 37.5%
O=C(O)c1ccc(-n2cc(/C=N/Nc3ccc(Cl)cc3)c(-c3ccc(F)c(F)c3)n2)cc1 | 84.9% | 95% | 72.5 | 107% | 93.1% | 81.5% | 47.6% | 78.9% | 67.2% | 99.7%
COc1ccc2c(c1)O/C(=C/c1ccc(OCC(=O)Nc3ccc(S(N)(=O)=O)cc3)cc1)C2=O | 100% | 86.9% | 97.8 | 104% | 101% | 91.4% | 80.7% | 88.5% | 96.7% | 114%
COc1ccc(-c2nn(-c3ccc(NC(=O)Nc4ccc(Cl)c(Cl)c4)cc3)cc2-c2ccncc2)cc1Cl | 6.03% (active) | 6.82% (active) | 47.2 | 20.7% | -21.1% (active) | -17% (active) | 0.622% (active) | 15% | 2.7% (active) | -47.7% (active)
O=C(NCCNc1nccc(-c2c(-c3cccc(O)c3)nc3sccn23)n1)c1cc(N2CCOCC2)cc(C(F)(F)F)c1 | 106% | 106% | 107 | 136% | 96.2% | 87.7% | 78.6% | 88.6% | 86.6% | 32.7%
COc1ccc(-c2nnc(NC(=O)CN3CCN(c4cc5c(cc4F)c(=O)c(C(=O)O)cn5C4CC4)CC3)s2)cc1OC | 96.3% | 87.8% | 98.2 | 95.6% | 101% | 106% | 89.1% | 100% | 88.1% | 104%
C=C1C(=O)O[C@H]2[C@H]1CC/C(COC(=O)c1ccc(Br)cc1)=C\CC[C@@]1(C)O[C@@H]21 | 32.6% | -55.8% (active) | 60.5 | 25.8% | 25.7% | -73% (active) | -78.1% (active) | 16.2% | -61% (active) | -67.2% (active)
Cc1nc(N)nc(SCc2ccccc2)c1Br | 93.7% | 83.7% | 70.3 | 83.1% | 104% | 79.4% | 66.7% | 73.4% | 88.9% | 105%
O=C(Nc1cccc(-n2ccc3c(NC(=O)c4ccccc4)ncnc32)c1)Nc1ccc(Cl)c(C(F)(F)F)c1 | 31.9% | 55.1% | 60.2 | 56.8% | 14.4% | 29.2% | 11.8% | 28.3% | 53.2% | 20.9%
O=[N+]([O-])c1cccc(C2c3ccccc3Oc3ccccc32)c1 | 94.6% | 84.1% | 83.6 | 85.4% | 88.1% | 81% | 80.8% | 87.4% | 99.9% | 90.3%
O=C(Nc1cccc(-n2ccc3c(NC(=O)c4ccccc4)nccc32)c1)c1cccc(C(F)(F)F)c1 | 20.8% | 35.6% | 34.2 | 36.4% | 3.05% (active) | 40.3% | -45.2% (active) | 7.84% (active) | -14.6% (active) | -44.5% (active)
COc1cc(/C=C/C(=O)c2c(C)[n+]([O-])c3ccccc3[n+]2[O-])ccc1O | 95.5% | 98.5% | 99.4 | 125% | 91.4% | 42.2% | 71% | 103% | 62.4% | 121%
CCN(CC)CC(=O)Nc1c(C)cccc1C | 106% | 92.9% | 90.2 | 106% | 112% | 104% | 101% | 104% | 95.4% | 115%
COc1ccc(/C=C/C(=O)/C=C(/C=C/c2ccc(OC)c(OC)c2OC)OB(F)F)c(OC)c1OC | 37.3% | 75.6% | 91.8 | 70.4% | 43.6% | 79.5% | 16.3% | 55.7% | 14.1% | 7.86% (active)
C=CC(=O)NC(=O)Nc1ccccc1Cl | 103% | 94.2% | 90.2 | 89.8% | 102% | 86.2% | 6.09% (active) | 75.4% | 74.3% | 88.9%
CCOc1ccc(NC2=C(Cl)C(=O)c3ccccc3C2=O)cc1 | 39.6% | 101% | 105 | 95.1% | 97.9% | 78.6% | 62.7% | 97% | 94.7% | 108%
COc1ccc(/C=C2\CS(=O)(=O)C/C(=C\c3ccc(OC)cc3)C2=O)cc1 | -49.3% (active) | -43.9% (active) | 30.9 | -67.7% (active) | -52.6% (active) | -41.3% (active) | -73.6% (active) | -56.5% (active) | -100% (active) | -70.6% (active)
Cc1cc(C)c(O)c(C(=O)CC(Br)C(=O)O)c1 (stereo not given) | 96.4% | 106% | 101 | 106% | 108% | 88.1% | 81.7% | 99.3% | 86.2% | 116%
Cc1c(NC(=O)c2sc3nc4c(cc3c2N)CN(Cc2ccccc2)CC4)cccc1C(F)(F)F | 72.7% | 65.7% | 73.1 | 35.9% | 18.7% | 77.1% | 10.4% | 53.7% | 84.4% | 21.6%
COc1cc2c(cc1OC)-c1c(oc3c4c(ccc3c1=O)OC(C)(C)C=C4)CO2 | 45.6% | 89.3% | 86.2 | 59.6% | 77.1% | 90.2% | 56.7% | 71.3% | 76.6% | 113%
